Experiments:
Experiment in all cases: DAPPL (digital affinity profiling via proximity ligation, sequencing); 10 mM Tris-HCl pH 7.5, 50 mM NaCl, 1 mM DTT, 4% glycerol, room temperature, 30 min; GST-TFs on glutathione beads, 16-mer random dsDNA library, 0.1% formaldehyde crosslink after washing; high values mean tight binding
Details in all cases: protein: recombinant; tags: N-terminal GST; dsDNA, one strand shown
FLI1 = molecular target: T1, FLI1 (Homo sapiens, UniProt Q01543 1-452)
T1 sequence: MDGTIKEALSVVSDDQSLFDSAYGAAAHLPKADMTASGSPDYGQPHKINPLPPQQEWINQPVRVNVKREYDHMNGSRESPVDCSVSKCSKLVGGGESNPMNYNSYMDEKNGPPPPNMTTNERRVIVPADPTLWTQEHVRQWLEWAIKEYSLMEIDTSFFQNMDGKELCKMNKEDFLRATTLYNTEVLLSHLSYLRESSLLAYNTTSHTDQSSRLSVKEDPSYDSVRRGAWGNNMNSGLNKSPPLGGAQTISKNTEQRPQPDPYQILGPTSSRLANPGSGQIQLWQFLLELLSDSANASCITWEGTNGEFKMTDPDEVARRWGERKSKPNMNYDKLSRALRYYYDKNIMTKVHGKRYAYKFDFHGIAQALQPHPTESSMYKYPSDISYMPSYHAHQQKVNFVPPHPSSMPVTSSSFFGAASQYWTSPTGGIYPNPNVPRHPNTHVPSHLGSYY
Outline: (§1)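 Binding signal is defined as a hexamer's read frequency for one factor over its frequency for the tag-only sample. To obtain reads, GST-fused human transcription factors were expressed in yeast, captured on glutathione beads, barcoded with DNA and pooled with that sample. Pools met 200 nmole of a 16-mer random double-stranded DNA library in Tris/NaCl/DTT/glycerol buffer for 30 min at room temperature before washing, 0.1% formaldehyde crosslinking, proximity ligation (BsaI/T4 ligase, 1 h, 37 °C), PCR and Illumina NextSeq500 sequencing.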

ELK1 = molecular target: T2, ELK1 (Homo sapiens, UniProt P19419 1-428)
T2 sequence: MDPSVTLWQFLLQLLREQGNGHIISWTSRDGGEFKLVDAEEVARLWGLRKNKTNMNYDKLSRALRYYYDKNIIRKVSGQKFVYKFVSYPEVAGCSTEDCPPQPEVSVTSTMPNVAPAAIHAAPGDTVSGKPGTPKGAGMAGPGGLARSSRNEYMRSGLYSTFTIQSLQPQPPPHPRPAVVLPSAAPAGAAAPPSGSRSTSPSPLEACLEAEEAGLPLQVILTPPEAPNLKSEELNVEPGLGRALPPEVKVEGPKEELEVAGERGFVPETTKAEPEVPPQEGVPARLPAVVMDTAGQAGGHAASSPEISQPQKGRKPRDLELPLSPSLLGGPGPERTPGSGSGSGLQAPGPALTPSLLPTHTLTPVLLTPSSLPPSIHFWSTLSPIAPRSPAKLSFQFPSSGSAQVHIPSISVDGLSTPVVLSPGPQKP
Outline: as §1

GABPA = molecular target: T3, GABPA (Homo sapiens, UniProt Q06546 1-454)
T3 sequence: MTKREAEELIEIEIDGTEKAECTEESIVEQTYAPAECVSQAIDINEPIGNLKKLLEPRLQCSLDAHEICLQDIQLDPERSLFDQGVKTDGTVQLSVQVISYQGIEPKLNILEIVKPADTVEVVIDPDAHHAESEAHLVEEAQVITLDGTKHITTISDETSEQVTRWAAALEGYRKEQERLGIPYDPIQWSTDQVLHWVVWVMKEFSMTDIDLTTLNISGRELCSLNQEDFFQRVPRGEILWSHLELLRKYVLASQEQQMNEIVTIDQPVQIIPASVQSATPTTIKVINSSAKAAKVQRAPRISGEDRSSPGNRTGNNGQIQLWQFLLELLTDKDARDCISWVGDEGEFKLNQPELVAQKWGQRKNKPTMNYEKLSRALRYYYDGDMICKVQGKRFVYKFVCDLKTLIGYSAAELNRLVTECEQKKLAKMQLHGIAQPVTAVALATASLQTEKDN
Outline: as §1

ERG = molecular target: T4, ERG (Homo sapiens, UniProt P11308 1-479)
T4 sequence: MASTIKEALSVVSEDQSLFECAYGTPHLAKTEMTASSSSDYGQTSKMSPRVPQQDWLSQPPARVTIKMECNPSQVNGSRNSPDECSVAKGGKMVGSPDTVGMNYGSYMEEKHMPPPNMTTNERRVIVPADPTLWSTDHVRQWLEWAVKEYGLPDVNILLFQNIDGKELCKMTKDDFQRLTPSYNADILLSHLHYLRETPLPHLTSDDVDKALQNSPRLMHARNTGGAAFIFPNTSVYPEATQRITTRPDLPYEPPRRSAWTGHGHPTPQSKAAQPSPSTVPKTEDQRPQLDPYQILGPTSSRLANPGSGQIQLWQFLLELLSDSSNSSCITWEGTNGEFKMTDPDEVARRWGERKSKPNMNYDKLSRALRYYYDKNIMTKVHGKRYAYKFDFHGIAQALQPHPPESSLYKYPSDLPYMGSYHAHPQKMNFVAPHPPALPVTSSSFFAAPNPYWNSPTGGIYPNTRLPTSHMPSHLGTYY
Outline: as §1

ELF1 = ELF1 (Homo sapiens, UniProt P32519 1-619)
Outline: as §1

EHF = molecular target: T5, EHF (Homo sapiens, UniProt Q9NZC4 1-300)
T5 sequence: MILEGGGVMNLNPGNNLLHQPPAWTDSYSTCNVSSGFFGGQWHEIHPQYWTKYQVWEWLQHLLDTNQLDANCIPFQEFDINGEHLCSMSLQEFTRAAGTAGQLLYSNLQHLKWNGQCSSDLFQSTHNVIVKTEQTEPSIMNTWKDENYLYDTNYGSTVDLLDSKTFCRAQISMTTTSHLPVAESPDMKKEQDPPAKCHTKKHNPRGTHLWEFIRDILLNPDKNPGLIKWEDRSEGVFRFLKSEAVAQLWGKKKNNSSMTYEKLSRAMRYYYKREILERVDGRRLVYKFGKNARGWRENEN
Outline: as §1

SPI1 = SPI1 (Homo sapiens, UniProt P17947 1-270)
Outline: as §1

SPIB = SPIB (Homo sapiens, UniProt Q01892 1-262)
Outline: as §1

ELK3 = molecular target: T6, ELK3 (Homo sapiens, UniProt P41970 1-407)
T6 sequence: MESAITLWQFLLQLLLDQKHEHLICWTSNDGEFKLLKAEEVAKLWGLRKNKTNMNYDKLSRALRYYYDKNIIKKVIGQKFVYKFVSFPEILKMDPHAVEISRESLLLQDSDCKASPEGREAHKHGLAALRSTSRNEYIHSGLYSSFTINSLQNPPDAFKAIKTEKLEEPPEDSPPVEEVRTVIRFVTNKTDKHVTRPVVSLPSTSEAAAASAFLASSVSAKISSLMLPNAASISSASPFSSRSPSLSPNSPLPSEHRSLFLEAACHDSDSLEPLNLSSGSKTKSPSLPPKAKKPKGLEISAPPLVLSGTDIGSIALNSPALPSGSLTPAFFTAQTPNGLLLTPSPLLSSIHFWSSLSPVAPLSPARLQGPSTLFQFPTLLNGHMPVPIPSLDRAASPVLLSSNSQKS
Outline: as §1

Sequence of ELF1 (P32519 whole entry): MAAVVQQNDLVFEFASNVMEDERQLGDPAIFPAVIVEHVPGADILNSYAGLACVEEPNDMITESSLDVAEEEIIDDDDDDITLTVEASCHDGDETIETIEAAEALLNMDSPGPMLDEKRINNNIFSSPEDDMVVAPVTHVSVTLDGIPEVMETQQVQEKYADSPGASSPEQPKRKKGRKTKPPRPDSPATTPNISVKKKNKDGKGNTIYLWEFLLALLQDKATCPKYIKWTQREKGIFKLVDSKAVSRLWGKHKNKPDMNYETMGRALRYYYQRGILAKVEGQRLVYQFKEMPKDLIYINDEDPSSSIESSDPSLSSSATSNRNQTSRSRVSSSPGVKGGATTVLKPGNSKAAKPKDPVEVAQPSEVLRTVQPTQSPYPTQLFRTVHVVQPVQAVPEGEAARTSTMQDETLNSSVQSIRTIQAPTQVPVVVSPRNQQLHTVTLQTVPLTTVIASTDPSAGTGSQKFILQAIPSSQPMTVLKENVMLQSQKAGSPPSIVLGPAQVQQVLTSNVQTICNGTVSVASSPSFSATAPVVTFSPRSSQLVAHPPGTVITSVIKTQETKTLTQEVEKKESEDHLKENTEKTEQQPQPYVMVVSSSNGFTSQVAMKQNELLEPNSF
Sequence of SPIB (Q01892 whole entry): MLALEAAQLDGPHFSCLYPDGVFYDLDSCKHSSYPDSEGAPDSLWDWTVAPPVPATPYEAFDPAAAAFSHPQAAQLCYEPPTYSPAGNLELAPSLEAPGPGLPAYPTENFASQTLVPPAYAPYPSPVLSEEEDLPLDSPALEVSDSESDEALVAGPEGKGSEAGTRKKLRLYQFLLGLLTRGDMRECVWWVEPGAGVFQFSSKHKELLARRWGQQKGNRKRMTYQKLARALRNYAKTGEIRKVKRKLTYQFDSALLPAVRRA

AACTGA was tested, and the binding signal (FLI1) was 1.07 fold enrichment (6-mer frequency, TF over GST control), the binding signal (ELK1) was 1.08 fold enrichment (6-mer frequency, TF over GST control) and the binding signal (GABPA) was 1.08 fold enrichment (6-mer frequency, TF over GST control). The binding signal (ERG) was 1.11 fold enrichment (6-mer frequency, TF over GST control), the binding signal (ELF1) was 1.13 fold enrichment (6-mer frequency, TF over GST control) and the binding signal (EHF) was 1.1 fold enrichment (6-mer frequency, TF over GST control). The binding signal (SPI1) was 1.13 fold enrichment (6-mer frequency, TF over GST control), the binding signal (SPIB) was 1.15 fold enrichment (6-mer frequency, TF over GST control) and the binding signal (ELK3) was 1.06 fold enrichment (6-mer frequency, TF over GST control).
